DAX1 inh-1: inhibits human nuclear receptor DAX1. HEK293 Gal4-DAX1 luciferase reporter, luminescence. AID 504766. inhibition, % at 6.75 µM. 340,000 tested, 0.99% active. P51843;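 active = inhibition above the mean over all tested compounds plus 3 SD, cut at about 4.2% in these data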;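 note: 0% = DAX1-transfected cells with DMSO and 100% = empty-vector control cells with DMSO; inhibition shows as a rise in luminescence from relieved DAX1 repression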
Target sequence (P51843 207-470 limits assumed): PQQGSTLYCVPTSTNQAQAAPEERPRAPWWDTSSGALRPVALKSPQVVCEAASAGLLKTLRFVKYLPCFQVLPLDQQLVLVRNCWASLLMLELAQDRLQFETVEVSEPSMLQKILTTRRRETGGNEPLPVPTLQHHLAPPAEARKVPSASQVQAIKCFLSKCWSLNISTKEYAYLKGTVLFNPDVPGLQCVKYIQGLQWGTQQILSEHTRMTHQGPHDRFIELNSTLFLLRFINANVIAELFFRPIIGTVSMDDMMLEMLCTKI
ssDAF-12 act: activates DAF-12 receptor from parasite S. stercoralis. 370,000 tested, 1% active. activation, % at 6.8 µM. HEK293 ssDAF-12/GRIP1 lit1-tk-luc reporter, luminescence; % of 3 µM dafachronic acid response;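 active = activation above the mean over all tested compounds plus 3 SD, cut at about 0.9% in these data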;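 note: 0% = DMSO-only wells and 100% = 3 µM delta7-dafachronic acid wells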
SMARCA2 act: activators of SMARCA2 function; MG213 cells, MMTV-luciferase reporter, dexamethasone, overnight; activation, % at 9.1 µM; 370,000 tested, 1% active; AID 652017; in the data active = activation above about 7.8%;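 note: 0% = vehicle wells and 100% = reference activator wells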
hcDAF12 agonist: H. contortus DAF-12 activation, primary screen; HEK293 hcDAF-12 lit1-tk-luc reporter, luminescence; 0% DMSO, 100% Δ7-dafachronic acid; activation, % at 6.8 µM; AID 652067; 370,000 tested, 1.4% active;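 active = activation above the mean of all tested compounds plus 3 SD, cut at about 5.5% in these data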;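 note: 100% = response to 3 µM Δ7-dafachronic acid high control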
hgDAF-12 ag: agonists of H. glycines DAF-12 nuclear receptor; 370,000 tested, 1.8% active; HEK293 GAL4-hgDAF12 UAS-luciferase reporter, agonist luminescence; normalized to butyrate control; activation, % at 6.8 µM; AID 687014;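 active = activation above a cutoff set at the mean of all screened compounds plus 3 SD, cut at about 10% in these data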;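 note: 0% = DMSO wells and 100% = sodium butyrate wells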
DAX1 inh-2: inhibitors of DAX1 repression of SF-1 activated StAR promoter | HEK293T StAR-luciferase reporter, SF-1/DAX-1 repression relief | inhibition, % at 6.8 µM | 370,000 tested, 1.1% active | AID 652010;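 active = inhibition above the mean over all tested compounds plus 3 SD, cut at about 3.6% in these data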;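 note: 0% = DAX-1 cells with DMSO and 100% = cells lacking DAX-1 with DMSO; higher inhibition means more luminescence from relief of DAX-1 repression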
SMARCA2 conf: SMARCA2 activation, confirmation screen | shares compounds with SMARCA2 act | MG213 cells, MMTV-luciferase with dexamethasone, luminescence, overnight; MG213 cells expressing E1A, Rb sequestered; DMSO wells 0%, reference activator 100% | activation, % at 9.1 µM | 3,500 tested, 30% active | AID 652260;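 active = activation above its plate's cutoff, the mean activation of tested wells plus 3 SD, cut at about 7.9% in these data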
VP16 Luc act: GAL4-VP16 reporter activation counter-screen; AID 686939; 3,500 tested, 41% active; HEK293 GAL4-VP16 pG5luc reporter, luciferase luminescence; scaled: DMSO wells 0%, SAHA wells 100%; activation, % at 9.1 µM; shares compounds with SMARCA2 act;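 active = activation above the solvent-only control well mean plus 3 SD, averaged across control plates, cut at about 5.2% in these data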
The depositor's hits bear a star; . = no result given. A selection: hits, their analogues and other compounds. The true share with any hit is near 4.8%.

SMILES	DAX1 inh-1	ssDAF-12 act	SMARCA2 act	hcDAF12 agonist	hgDAF-12 ag	DAX1 inh-2	SMARCA2 conf	VP16 Luc act
Cc1nc(-c2ccc([N+](=O)[O-])cc2)sc1C(=O)O	0	1	9.6*	2	4	1	6	1
O=C1NC(=O)/C(=C\c2ccc(OCc3cccc(C(=O)O)c3)c(Cl)c2)N1	-3	0	9.0*	3	9	2	7	8.4*
Cc1cc2c(nc1C)CCCN2Cc1ccccn1	.	-1	-8	1	1	0	.	.
CCn1c(SCC(=O)c2ccc(-c3ccccc3)cc2)nnc1-c1ccc(C(C)(C)C)cc1	.	-2	-7	1	1	-2	.	.
CCCC1CCC2(CC1)CCC2OC(=O)Nc1cc(C)cc(C)c1 (configuration not stated)	.	-2	.	1	-1	.	.	.
O=C(Nc1ccc(F)cc1)c1ccc2[nH]c(=O)c(=O)[nH]c2c1	0	-1	8.5*	0	1	0	0	0
Cc1cnn(-c2ccccc2)c1NC(=O)COCc1ccccc1	.	-1	-1	-4	-3	-1	.	.
COc1ccc(-c2nnc(SCc3nc4ccccc4s3)n2C(C)C)cc1	2	0	2	1	1	1	.	.
Cc1nn(C)c(=O)n1-c1ccc(Oc2ccccc2)cc1	1	-2	-1	-2	-1	-1	.	.
O=C(O)c1cccc(Nc2c([N+](=O)[O-])c(=O)oc3ccccc23)c1	0	0	8.9*	2	6	1	-3	1
CCNC(=O)CCc1nc(-c2ccc(C(C)C)cc2)no1	.	-2	.	-3	-3	.	.	.
CN(C)C(=O)c1cccc(-c2cnc3c(NC=O)cc(-c4ccccc4Cl)cn23)c1	.	-1	9.8*	-2	12*	3	19*	4
Cc1nnc(Sc2cc(NCCCO)c([N+](=O)[O-])c3nonc23)s1	0	-1	10*	1	-2	-1	-14	1
CCN=C1S/C(=C\c2cn(CC(=O)NCc3ccco3)c3ccccc23)C(=O)N1CC	-2	-2	8.1*	-4	-2	-1	9.9*	4
Cc1cc(-c2sccc2Br)nc(-n2cccc2)n1	0	0	-2	5	3	0	.	.
COc1cccc(-c2cc(C(=O)N3CCN(c4ccc(F)cc4)CC3)no2)c1	0	-1	2	-2	-1	1	.	.
Cc1cc(C)c(S(=O)(=O)N2CCOC23CCN(S(C)(=O)=O)CC3)c(C)c1	2	-1	14*	-1	-1	1	-3	1
COC(=O)C1CCN(c2cnccn2)CC1	0	0	-2	-2	1	1	.	.
COc1cccc(-c2cnc3c(NC(C)=O)cc(-c4cccc(C(=O)NCCN(C)C)c4)cn23)c1	.	-1	11*	2	1	0	22*	0
COc1ccc2nc(C)cc(N/N=C/c3cccc(OC)c3O)c2c1	0	-1	27*	-2	-1	0	20*	2
COc1ccc(OCC(=O)N2CCCC2=O)c([N+](=O)[O-])c1	0	-1	3	-1	-2	-1	.	.
Cc1cc(Oc2cccnc2)ccc1NC(=O)CCc1c[nH]c2ccccc12	.	-1	-3	3	-2	-1	.	.
C#CCn1c(O)c(N=NC(=O)CNC(=O)c2cccnc2)c2ccccc21	0	-1	9.8*	-2	0	0	0	1
O=C(CSCSCC(=O)Nc1ccc2c(c1)OCO2)Nc1ccc2c(c1)OCO2	-1	-1	-3	-1	0	-1	.	.
COc1ccc(C(=O)Nc2ccc(Nc3ccccc3)cc2)cc1[N+](=O)[O-]	-2	-2	-1	-2	-3	-1	.	.
SMILES	DAX1 inh-1	ssDAF-12 act	SMARCA2 act	hcDAF12 agonist	hgDAF-12 ag	DAX1 inh-2	SMARCA2 conf	VP16 Luc act
Cc1nc(NC(=O)c2ccncc2)sc1C(=O)N(C)C	0	0	-1	-2	-1	0	.	.
Cc1ccc2nc(Cl)c(C3CC(c4cccs4)=NN3S(C)(=O)=O)cc2c1 (configuration not stated)	0	-1	11*	0	6	0	-1	1
Clc1ccc(/C=N/Nc2nc(Cl)nc3ccccc23)cc1	4	-1	12*	4	10	2	3	1
CC(C)c1ccc(C(=O)Nc2cc(Cl)ccc2C(=O)O)cc1	.	-1	.	5	4	.	.	.
c1ccc(-c2ccccc2C2Cc3nnccc3CN2)cc1 (configuration not stated)	.	0	-1	-2	-1	0	.	.
Cc1cc(OCC(=O)NC(C)C)cc(C)c1Cl	-1	-1	11*	-2	-1	0	-5	-1
COc1ccc(S(=O)(=O)N2CCC(C(=O)N3CCOCC3)CC2)cc1	1	0	0	-2	-1	0	.	.
Cc1cc(NS(=O)(=O)c2ccc(NC(=O)CSc3nnc(-c4ccc(Cl)cc4)n3Cc3ccco3)cc2)nc(C)n1	.	-1	9.5*	-3	-3	0	-3	-1
O=C(N/N=C/c1cccc2ccccc12)c1cccnc1	3	-1	9.1*	0	5	0	1	3
CCOC(=O)N1CCN(C(=O)c2ccc3c(=O)n(Cc4ccc(Cl)cc4)c(=S)[nH]c3c2)CC1	0	-1	8.2*	0	4	-1	-4	1
C(=N\Nc1nc(Nc2ccccc2)nc(N2CCOCC2)n1)/c1c[nH]c2ccccc12	.	0	9.6*	4	-3	0	1	7.7*
Cc1ccc(-n2c(SCC(=O)Nc3ccc4c(c3)OCCO4)nnc2-c2cnccn2)cc1	.	-1	-6	-3	-1	0	.	.
CC(CCC(=O)Nc1nncs1)C(=O)O (configuration not stated)	3	-1	-3	1	0	0	.	.
COc1cc(NC(=O)C2CCCN(S(=O)(=O)c3ccc(Cl)s3)C2)cc(OC)c1 (configuration not stated)	.	-2	-1	-4	-4	-1	.	.
COc1cc(CN(C(=S)NCC(=O)NC2CC2)C2CCCC2)cc(OC)c1OC	-2	-1	9.6*	0	0	1	-3	0
CCCCN1C(=O)C(CC(=O)NCCCN(C)C)CC(C(=O)N(C(C)C)C(C)C)=C1C (configuration not stated)	.	0	13*	2	1	1	8	0
O=C(COC(=O)c1ccc2c(c1)OCO2)Nc1ccccc1OC(F)F	-1	-1	3	0	2	-2	.	.
